# Compound activity as filed in PubChem BioAssay.
# FXIa single inh – human FXIa protease inhibitors, primary screen, biochemical, single compound per well; Coagulation factor XI (Homo sapiens), P03951; purified human FXIa, fluorogenic AMC substrate cleavage; inhibition, % at 10 µM; 33,000 compounds, 0.3% hits; AID 687, 2007;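 active = inhibition above 40% in the primary screen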
# FXIIa single – human FXIIa protease inhibitors, primary screen, biochemical, single well | purified human FXIIa, AMC substrate fluorescence, 2 h | inhibition, % at 10 µM | 33,000 compounds, 0.2% hits; in the data active = inhibition above about 30%
# Numbers stand for hits; i = inactive. The entries come from a sample that favours hits as a whole.
SMILES,FXIa single inh,FXIIa single
c1ccc2cc3cc4ccccc4cc3cc2c1,i,i
COc1ccc(CCC(C)NCCc2ccccc2)cc1 (stereo not given),i,i
CNCCCc1ccccc1,41,i
